PubChem BioAssay (NCI)
This is part of a sample that, as a whole, favours compounds with a hit. Of some 79,000 tested, about 15% had one in any assay. Active and inactive are the calls of the source. Rule as the data show it: active = growth inhibition above about 70%; inactive = the rest.

Legend:
[1] = NCI Yeast Anticancer Drug Screen. Data for the rad52 strain (AID 147);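 also: 0% = growth of vehicle-treated control cultures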; details: S. cerevisiae rad52 mutant growth inhibition, stronger effect = higher value
Method in brief: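 DNA repair-defective yeast; compound exposure; growth scored against vehicle controls.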

[2] = NCI Yeast Anticancer Drug Screen. Data for the wt1 strain (AID 149);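 also: 0% = growth of vehicle-treated wt1 cultures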; details: S. cerevisiae wt1 strain (SPY 50644) growth inhibition, stronger effect = higher value
Method in brief: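 Each compound is tested on wt1 yeast and the loss of growth versus vehicle gives the inhibition value.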

[3] = NCI Yeast Anticancer Drug Screen. Data for the rad50EPP+ strain (AID 151);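 also: 0% = growth of vehicle-treated control cultures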; details: S. cerevisiae rad50 mutant strain, stronger effect = higher value
Method in brief: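 rad50EPP+ yeast treated with test compounds. Readout: growth vs vehicle control.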

[4] = NCI Yeast Anticancer Drug Screen. Data for the mgt1 strain (AID 153); details: S. cerevisiae mgt1 mutant growth inhibition, stronger effect = higher value
Method in brief: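 Growth inhibition relative to vehicle controls was scored for the mgt1 yeast strain after compound exposure.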

[5] = NCI Yeast Anticancer Drug Screen. Data for the rad50 strain (AID 155);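 also: 0% = growth of vehicle-only cultures of the same strain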; details: S. cerevisiae rad50 strain growth inhibition, stronger effect = higher value
Method in brief: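 Vehicle-treated cultures provide the reference for the growth inhibition reported for compound-exposed, repair-deficient yeast.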

[6] = NCI Yeast Anticancer Drug Screen. Data for the mec2-1 strain (AID 157); details: S. cerevisiae mec2-1 strain, stronger effect = higher value
Method in brief: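 Growth inhibition is read against vehicle-treated controls after compound exposure of the mec2-1 yeast strain, which is defective in DNA damage repair or cell cycle control.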

[7] = NCI Yeast Anticancer Drug Screen. Data for the rad14 strain (AID 159);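 also: 0% = growth of vehicle-treated control cultures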; details: S. cerevisiae rad14 strain growth inhibition, stronger effect = higher value
Method in brief: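 Inhibition of growth is reported for a repair-deficient yeast mutant following compound treatment, calculated relative to cultures that received vehicle.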

[8] = NCI Yeast Anticancer Drug Screen. Data for the sgs1 mgt1 strain (AID 161);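 also: 0% = growth of cultures given vehicle only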; details: S. cerevisiae sgs1 mgt1 strain, stronger effect = higher value
Method in brief: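 Yeast cells carrying a defined DNA-repair defect were exposed to test compounds. Growth inhibition was measured relative to vehicle-treated controls.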

[9] = NCI Yeast Anticancer Drug Screen. Data for the cln2 rad14 strain (AID 165);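 also: 0% = growth equal to vehicle treated cultures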; details: S. cerevisiae cln2 rad14 strain, stronger effect = higher value
Method in brief: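 Growth inhibition, relative to vehicle-treated controls, is the read-out. The test organism is a yeast strain with defined genetic alterations, cln2 rad14.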

[10] = NCI Yeast Anticancer Drug Screen. Data for the bub3 strain (AID 167); details: S. cerevisiae bub3 mutant strain, stronger effect = higher value
Method in brief: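 Mutant yeast screening strain plus compound; vehicle-treated cultures serve as the 0% inhibition reference.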

[11] = NCI Yeast Anticancer Drug Screen. Data for the wt2 strain (AID 169); details: S. cerevisiae wt2 strain growth inhibition, stronger effect = higher value
Method in brief: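 Compound exposure of yeast; growth compared with vehicle controls; inhibition reported.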

[12] = NCI Yeast Anticancer Drug Screen. Data for the mlh1 strain (AID 171);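 also: 0% = growth of vehicle-treated control cultures of the same strain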; details: S. cerevisiae mlh1 strain growth inhibition, stronger effect = higher value
Method in brief: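 Compounds are applied to a genetically altered yeast strain, and its growth is compared with that of vehicle-treated cultures to give percent inhibition.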

[13] = NCI Yeast Anticancer Drug Screen. Data for the sgs1 strain (AID 173);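 also: 0% = growth of vehicle-only control cultures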; details: S. cerevisiae sgs1 mutant, stronger effect = higher value
Method in brief: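 Compounds applied to genetically altered yeast; growth compared with vehicle-treated cultures to give % inhibition.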

[14] = NCI Yeast Anticancer Drug Screen. Data for the mlh1 rad18 strain (AID 175); details: S. cerevisiae mlh1 rad18 strain growth inhibition, stronger effect = higher value
Method in brief: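 Cells of a genetically altered yeast strain, deficient in DNA damage repair, were treated with compound. Their growth was then compared with that of vehicle-treated cultures to give inhibition.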

[15] = NCI Yeast Anticancer Drug Screen. Data for the rad18 strain (AID 177); details: S. cerevisiae rad18 mutant growth inhibition, stronger effect = higher value
Method in brief: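 Compounds are applied to a repair-deficient yeast strain, and growth is compared with that of vehicle-treated cultures to give percent inhibition.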

[16] = at 5.0 µM (retest, dose inferred, filed as 0.5)
[17] = at 50.0 µM (retest, dose inferred, filed as 5.0)

Measured: growth inhibition

CCN(CC)C(=S)N/N=C(\C)c1ccccc1O
inactive: [1]; at 1.2 µM -36% | [1]; at 3.7 µM -42% | [1]; at 11.0 µM -1% | [2]; at 1.2 µM -7% | [2]; at 3.7 µM -3% | [2]; at 11.0 µM 28% | [3]; at 1.2 µM 9% | [3]; at 3.7 µM -7% | [3]; at 11.0 µM 15% | [3]; at 33.0 µM 45% | [4]; at 1.2 µM 9% | [4]; at 3.7 µM 16% | [5]; at 1.2 µM 0% | [5]; at 3.7 µM -13% | [5]; [16] -1% | [5]; at 11.0 µM 22% | [6]; at 1.2 µM 3% | [6]; at 3.7 µM -3% | [6]; [16] 35% | [6]; at 11.0 µM 40% | [7]; at 1.2 µM 3% | [7]; at 3.7 µM -22% | [7]; at 11.0 µM 26% | [8]; [16] -3% | [9]; [16] 54% | [10]; at 1.2 µM -21% | [10]; at 3.7 µM -7% | [10]; at 11.0 µM 36% | [11]; at 1.2 µM -37% | [11]; at 3.7 µM -31% | [11]; at 11.0 µM 6% | [12]; at 1.2 µM 11% | [12]; at 3.7 µM 25% | [12]; at 11.0 µM 66% | [13]; at 1.2 µM -5% | [13]; at 3.7 µM 5% | [13]; at 11.0 µM 42% | [14]; [16] -18% | [15]; at 1.2 µM 18% | [15]; at 3.7 µM 9% | [15]; at 11.0 µM 29%
active: [1]; at 33.0 µM 96% | [1]; at 100.0 µM 99% | [2]; at 33.0 µM 98% | [2]; at 100.0 µM 98% | [3]; at 100.0 µM 83% | [4]; at 11.0 µM 71% | [4]; at 33.0 µM 98% | [4]; at 100.0 µM 99% | [5]; at 33.0 µM 98% | [5]; [17] 96% | [5]; at 50.0 µM 93.3% | [5]; at 100.0 µM 99% | [6]; at 33.0 µM 97% | [6]; [17] 98% | [6]; at 50.0 µM 94.5% | [6]; at 100.0 µM 99% | [7]; at 33.0 µM 96% | [7]; at 100.0 µM 98% | [8]; [17] 95% | [8]; at 50.0 µM 94% | [9]; [17] 95% | [9]; at 50.0 µM 89.3% | [10]; [16] 95% | [10]; at 33.0 µM 97% | [10]; [17] 98% | [10]; at 50.0 µM 93.3% | [10]; at 100.0 µM 99% | [11]; at 33.0 µM 97% | [11]; at 100.0 µM 98% | [12]; at 33.0 µM 98% | [12]; at 100.0 µM 99% | [13]; at 33.0 µM 97% | [13]; at 100.0 µM 98% | [14]; [17] 97% | [14]; at 50.0 µM 92.2% | [15]; at 33.0 µM 97% | [15]; at 100.0 µM 98%

O=C1C2=C(c3ccccc31)C(c1ccccc1)N1C(=O)CSC1=N2 (stereo unspecified)
inactive: [1]; at 1.2 µM 12% | [1]; at 3.7 µM 15% | [1]; at 11.0 µM 25% | [1]; at 33.0 µM 31% | [2]; at 1.2 µM 10% | [2]; at 3.7 µM 3% | [2]; at 11.0 µM 15% | [2]; at 33.0 µM 22% | [2]; at 100.0 µM 54% | [3]; at 1.2 µM 9% | [3]; at 3.7 µM 2% | [3]; at 11.0 µM 5% | [3]; at 33.0 µM 33% | [3]; at 100.0 µM 23% | [4]; at 1.2 µM -2% | [4]; at 3.7 µM 1% | [4]; at 11.0 µM -7% | [4]; at 33.0 µM 38% | [5]; at 1.2 µM -1% | [5]; at 3.7 µM 2% | [5]; [16] 14% | [5]; at 11.0 µM 12% | [5]; at 33.0 µM 30% | [5]; [17] 44% | [5]; at 50.0 µM 58.2% | [6]; at 1.2 µM 5% | [6]; at 3.7 µM 10% | [6]; [16] -9% | [6]; at 11.0 µM 10% | [6]; at 33.0 µM 8% | [6]; [17] 16% | [6]; at 50.0 µM 45% | [7]; at 1.2 µM -21% | [7]; at 3.7 µM -17% | [7]; at 11.0 µM -20% | [7]; at 33.0 µM 6% | [8]; [16] 11% | [8]; [17] 44% | [8]; at 50.0 µM 59.6% | [9]; [16] -11% | [9]; [17] 26% | [9]; at 50.0 µM 38.7% | [10]; at 1.2 µM -2% | [10]; at 3.7 µM 17% | [10]; [16] -31% | [10]; at 11.0 µM 15% | [11]; at 1.2 µM 2% | [11]; at 3.7 µM 7% | [11]; at 11.0 µM 28% | [11]; at 33.0 µM 44% | [12]; at 1.2 µM 3% | [12]; at 3.7 µM -8% | [12]; at 11.0 µM 1% | [12]; at 33.0 µM 32% | [13]; at 1.2 µM -8% | [13]; at 3.7 µM -14% | [13]; at 11.0 µM 13% | [13]; at 33.0 µM 41% | [14]; [16] -27% | [14]; [17] 42% | [14]; at 50.0 µM 51% | [15]; at 1.2 µM -1% | [15]; at 3.7 µM 10% | [15]; at 11.0 µM 14% | [15]; at 33.0 µM 31%
active: [1]; at 100.0 µM 73% | [4]; at 100.0 µM 81% | [5]; at 100.0 µM 74% | [6]; at 100.0 µM 73% | [7]; at 100.0 µM 74% | [10]; at 33.0 µM 79% | [10]; [17] 92% | [10]; at 50.0 µM 87.2% | [10]; at 100.0 µM 92% | [11]; at 100.0 µM 82% | [12]; at 100.0 µM 84% | [13]; at 100.0 µM 77% | [15]; at 100.0 µM 72%
